Only some compounds are listed: those with a hit (about 5.4% of all), similar ones and a draw of the others.
GAA850 FXN act – FXN promoter activators, primary screen, cell-based, luciferase luminescence, HEK293 lucGAA850; HEK293 lucGAA850 FXN promoter luciferase reporter, 24 h; percent of 10 µM SAHA response; activation, % at 6 µM; AID 540364, 2011; 0.56% of 360,000 active;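 active = activation above the average of all compounds screened plus 3 SD, cutoff fixed separately per campaign, cut at about 7.5% in these data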;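 also: 0% = DMSO wells and 100% = 10 µM SAHA wells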
HSF1 inh – HSF1 inhibitors in luciferase reporter cells, primary screen, cell-based, NIH3T3, luminescence; NIH3T3-HGL HSE-luciferase, MG132-induced, luminescence 8 h; hits give low values; activity change, negative = inhibition, % at 7.5 µM (by protocol); 0.77% of 300,000 active; AID 2098, 2009;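 active = more than half of replicate wells show activity change below -50%, luminescence cut by over half; inconclusive = some wells, but at most half, below -50%; inactive = no replicate well below -50%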;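 also: luciferase reports HSF-1 transcriptional activity via heat shock element; 0% = median of DMSO wells and -100% = zero luminescence signal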
AHR act – AHR activators, primary screen, cell-based, luminescence, luciferase reporter, human; AHR-responsive luciferase reporter cells; activation, % at 5 µM; 2.5% of 320,000 active; in the data active = activation above about 47%;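 also: 0% = vehicle wells and 100% = reference agonist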
HSF1 activator – HSF-1 activators, primary screen, NIH3T3-HGL cells, MG132 stress, luminescence, single point. NIH3T3-HGL HSF-1 luciferase reporter, 8 h; 100% = twice DMSO control signal. activation, % at 9 µM. AID 504408, 2011. 1.7% of 300,000 active;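 active = mean replicate activation of at least 50% with a set share of replicates each reaching 50%; inconclusive = only one of those two conditions met; inactive = mean below 50% and too few replicates reaching it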;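 also: 0% = median of the neutral control wells and 100% = twice that signal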
DAX1 inh – DAX1 (NR0B1) inhibitors, primary screen, cell-based, HEK293, Gal4-DAX1, luciferase luminescence; Nuclear receptor subfamily 0 group B member 1 (Homo sapiens), P51843; HEK293 Gal4-DAX1 luciferase reporter; inhibition, % at 6.75 µM; 0.99% of 340,000 active;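 active = inhibition above the mean over all tested compounds plus 3 SD, cut at about 4.2% in these data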;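 also: 0% = DAX1-transfected cells with DMSO and 100% = empty-vector control cells with DMSO; inhibition shows as a rise in luminescence from relieved DAX1 repression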
Target sequence (P51843 207-470 limits assumed): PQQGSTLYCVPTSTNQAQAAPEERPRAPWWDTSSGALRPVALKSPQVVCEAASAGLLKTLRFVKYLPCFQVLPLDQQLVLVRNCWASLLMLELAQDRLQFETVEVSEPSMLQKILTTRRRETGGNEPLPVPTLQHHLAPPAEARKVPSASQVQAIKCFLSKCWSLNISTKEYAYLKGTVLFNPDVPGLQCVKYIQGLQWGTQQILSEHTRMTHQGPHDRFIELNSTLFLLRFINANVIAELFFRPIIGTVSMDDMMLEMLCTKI
GAA30 FXN cntr – GAA30 FXN promoter activators, confirmation, counter-screen for GAA850 frataxin promoter activator project, cell-based, luminescence, HEK293, lucGAA30, triplicate | shares compounds with GAA850 FXN act | HEK293 lucGAA30 FXN promoter luciferase, 24 h; DMSO = 0%, 5 µM ipriflavone = 100% | activation, % at 6 µM | 66% of 1,900 active | AID 588350, 2011;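 active = mean activation above the mean of solvent-only control wells plus 3 SD, cut at about 22% in these data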;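 also: counterscreen of GAA850 promoter hits where activity marks nonselective or luminescence artifacts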
FXN GAA850 conf – FXN GAA850 promoter activators in reporter cells, confirmation, cell-based, luminescence, HEK293 lucGAA850, triplicate. shares compounds with GAA850 FXN act. HEK293 lucGAA850 FXN promoter luciferase reporter, 24 h; 100% = activation by SAHA. activation, % at 6 µM. 86% of 1,900 active. AID 588351, 2011;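 active = mean activation above a set limit taken from the primary screen, cut at about 8% in these data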;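 also: 0% = DMSO wells and 100% = 10 µM SAHA wells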
* marks the source's active call; other numbers are inactive results; u = inconclusive; x = no result shown.

SMILES	GAA850 FXN act	HSF1 inh	AHR act	HSF1 activator	DAX1 inh	GAA30 FXN cntr	FXN GAA850 conf
CN(c1ccccc1)c1nc2ccsc2c(=O)s1	7.7*	11.1	1.3	17.3	2.9	93.8*	35.7*
CCOC(=O)C1CCCN(C(=O)c2ccc(F)c(Cl)c2)CC1 (stereo unspecified)	1.7	x	x	x	x	x	x
COc1ccc(/C=C/C(=O)OCC(=O)N2c3ccccc3CC2C)cc1 (stereo unspecified)	-0.7	x	x	x	0.5	x	x
O=C(OCC1CC(c2ccccc2Cl)=NO1)c1ccc(Br)cc1 (stereo unspecified)	7.6*	-4.9	3.3	0.3	-0.5	11.4	4.7
CC(=O)c1cnc2cc(-c3ccc(C)cc3)nn2c1C	11.2*	-5.2	15.0	-6.1	2.1	128.2*	41.5*
O=C(Nc1ccc(Cl)cc1)N1CCSCC1	0.0	0.1	-1.7	-9.8	0.4	x	x
O=C(O)c1ccccc1NN=C1CCCCC1	9.0*	1.5	18.3	4.2	2.8	38.0*	7.2
CN(C)c1cccc(-c2cc(Nc3ccc(C(C)(C)C)cc3)ncn2)c1	1.1	x	x	x	x	x	x
O=C(CSc1nnc(-c2cccs2)o1)c1cccs1	4.1	12.8	3.9	37.8	1.4	x	x
O=C(c1ccc(-c2ccc([N+](=O)[O-])cc2)o1)N1CCCCC1	8.5*	56.7	-4.8	87.2*	3.6	125.3*	44.0*
COc1ccc2oc(=O)c(-c3csc(Nc4ccc(O)cc4)n3)cc2c1	18.6*	19.1	-6.6	23.5	-2.6	79.2*	24.2*
Oc1csc(Cc2nc(-c3ccc4ccccc4c3)cs2)n1	10.2*	-2.4	83.4*	19.8	2.5	63.4*	42.6*
CC1=NN(C(=O)c2ccc(C)o2)C(O)(c2ccccc2)C1 (stereo unspecified)	4.3	x	3.6	x	2.0	x	x
Cc1ccc2nc(/C(C#N)=C\c3ccc([N+](=O)[O-])o3)[nH]c2c1	8.1*	u	32.7	-41.9	-1.5	-52.1	-13.2
Cc1c(-n2c(O)c(C3=c4ccccc4=NC3=O)sc2=O)c(=O)n(-c2ccccc2)n1C	3.4	3.1	9.7	30.0	-0.2	x	x
CC[C@@]12C(=O)N(c3cccc(C)c3)C(=O)N1[C@H](c1ccc(OC)cc1)[C@@H]1C(=O)N(C(C)(C)C)C(=O)[C@@H]12	11.8*	3.3	-3.4	-0.2	-0.3	29.5*	19.5*
Cc1ccccc1OCC(=O)Nc1ccccc1-c1ccccc1NC(=O)COc1ccccc1C	15.2*	11.8	8.7	8.1	-0.9	15.3	11.4*
COC(=O)C(C)Oc1ccc(Cc2ncc(C(F)(F)F)cc2Cl)cc1 (stereo unspecified)	1.3	-1.1	3.2	13.7	-1.0	x	x
Cc1ccc(-c2nc(-c3ccccn3)no2)cc1Cl	-9.5	-30.6	1.6	-28.8	-5.2	x	x
CC(Oc1ccc(C(C)(C)C)cc1)C(=O)NCC(c1ccco1)N1CCCC1 (stereo unspecified)	8.4*	x	1.5	x	-0.5	16.2	9.6*
CC1=CC2(C)C(C3C(C)=CC2(C)C(=O)C3(C)O)C(C)(O)C1=O (stereo unspecified)	1.3	x	x	x	-1.1	x	x
C=CCC1(CC=C)CCCN1Cc1nc(COc2ccccc2)no1	-0.8	2.2	1.0	4.4	2.7	x	x
CNC(=O)c1csc(-c2ccc(Cl)cc2)n1	3.2	x	-4.4	x	0.0	x	x
CN=c1scc(-c2ccco2)n1/N=C/c1ccc(O)c(O)c1	16.3*	-82.8*	x	-83.4	-0.6	44.2*	22.9*
Cc1ccc(CNC(=O)Nc2ccccc2)cc1	1.2	13.2	8.0	31.6	0.1	x	x
SMILES	GAA850 FXN act	HSF1 inh	AHR act	HSF1 activator	DAX1 inh	GAA30 FXN cntr	FXN GAA850 conf
COc1ccc(S(=O)(=O)N2CCCCC2)cc1NC(=O)Cc1sc(C)nc1-c1ccc(F)cc1	12.9*	8.4	2.5	14.3	-2.0	22.3*	10.7*
CCCCCCOc1ccc(/C(C)=N/NC2=NCCN2)cc1[N+](=O)[O-]	7.8*	17.4	24.0	u	-0.7	28.5*	17.3*
Cc1ccc(OCC(=O)NN=C2C3CC4CC(C3)CC2C4)cc1	1.7	x	1.6	x	0.4	x	x
CCOC(=O)c1c(CSc2ccccc2)oc2cc(Br)c(O)c(CN(C)C)c12	8.2*	0.6	4.4	16.4	-2.2	21.3	9.7*
CCOc1ccc(CCNC(=O)COC(=O)c2nc3nc(C)cc(C)n3n2)cc1OCC	-3.5	-2.0	2.9	-13.9	-0.1	x	x
Cc1ccc2nc3c(cc(S(=O)(=O)c4ccccc4)c(=N)n3Cc3ccco3)c(=O)n2c1	9.3*	31.2	-3.0	32.9	0.1	22.1*	6.7
Cc1cc(Cl)c2ccc(Cl)cc2n1	1.7	-4.3	0.3	-5.5	1.1	x	x
COCCNC(=O)c1cc(-c2cccs2)on1	15.1*	4.7	10.3	16.9	3.9	145.3*	69.9*
c1coc(-c2nn3c(-c4ccco4)nnc3s2)c1	1.9	12.8	1.1	43.1	-0.6	x	x
COc1ccccc1N1CCN(Cc2ccc(O)c3ncccc23)CC1	3.7	-5.2	1.2	15.7	-1.7	x	x
O=C(Nc1cccc(Cl)c1)c1ccccc1	7.7*	x	9.3	x	0.9	75.9*	20.1*
Oc1ccc(C=NC2CCCCC2)cc1	-0.2	0.1	0.3	13.6	-0.3	x	x
CCn1c(SCC(=O)Nc2ccc(C(C)=O)cc2)nc2c([nH]c3ccccc32)c1=O	-1.8	29.7	31.1	33.5	-0.1	x	x
Cc1ccc(C)c(-c2csc(-c3cccnc3)n2)c1	-0.3	-2.6	-0.7	26.9	1.8	x	x
Cc1ccc(NC(=O)CCN2CCN(CCO)CC2)cc1	2.6	x	x	x	-0.3	x	x
Oc1ccc(-c2csc(Nc3ccccn3)n2)cc1O	12.6*	2.6	31.3	18.2	-0.7	96.1*	55.6*
CCOc1cccc(C(=O)Nc2ccccc2C(=O)N2CCN(C)CC2)c1	-1.2	3.6	3.0	11.3	0.5	x	x
Cc1ccc([N+](=O)[O-])cc1-c1ccc(/C=C(\C#N)c2[nH]nc(N)c2C#N)o1	8.7*	x	29.2	x	-0.5	47.9*	20.4*
COc1ccc(OC)c(/C=C/C(=O)N2C(=O)c3cccc(N)c3C2=O)c1	9.2*	83.2	8.1	86.5*	1.3	-2.5	8.9*

Screening results: PubChem BioAssay, several laboratories
